Some targets named below: GLP1R; GNAQ; GLIS2.
Experiment in all cases: pooled miR-30 sensor sort-seq; sequence = guide strand
What all share (conditions): shRNA

In the OligoGym collection one finds sensor-assay potency score (higher = more potent) data, which are given here for six sequences.
Further: reference of the scale not given here.

In the case of TTCAGGTGGATGTAGTTCCTGG, the sensor-assay potency score (higher = more potent) in the assay with GLP1R was -0.141.
In the assay with GNAQ, TATCTTCATCAGAGTATCCTGA registered a sensor-assay potency score (higher = more potent) of -0.164.
TTCCTTGCACATCACATGCCTC came in with a sensor-assay potency score (higher = more potent) with GLP1R of -0.533.
In the assay with GLIS2, TTCTCGTTGGTGTGTGTGCGGA gave a sensor-assay potency score (higher = more potent) of -0.632.
In the case of ATGAGCAGAAACACCAGGCGGC, the sensor-assay potency score (higher = more potent) with GLP1R was -0.579.
TTGGAATAGCGCTTGTTGCAGC: the sensor-assay potency score (higher = more potent) with GLIS2 was -0.438.
